Only some compounds are listed: those with a hit (about 2.1% of all), similar ones and a draw of the others.
D2 PAM-1: human D2 receptor positive allosteric modulation. DiscoveRx D2 beta-arrestin cells, luminescence, 90 min; 100% = 57 uM dopamine signal. potentiation, % (test concentration not listed). 0.23% of 360,000 active. AID 624464; in the data active = potentiation above about 50%
Target sequence (P14416 whole entry, looked up): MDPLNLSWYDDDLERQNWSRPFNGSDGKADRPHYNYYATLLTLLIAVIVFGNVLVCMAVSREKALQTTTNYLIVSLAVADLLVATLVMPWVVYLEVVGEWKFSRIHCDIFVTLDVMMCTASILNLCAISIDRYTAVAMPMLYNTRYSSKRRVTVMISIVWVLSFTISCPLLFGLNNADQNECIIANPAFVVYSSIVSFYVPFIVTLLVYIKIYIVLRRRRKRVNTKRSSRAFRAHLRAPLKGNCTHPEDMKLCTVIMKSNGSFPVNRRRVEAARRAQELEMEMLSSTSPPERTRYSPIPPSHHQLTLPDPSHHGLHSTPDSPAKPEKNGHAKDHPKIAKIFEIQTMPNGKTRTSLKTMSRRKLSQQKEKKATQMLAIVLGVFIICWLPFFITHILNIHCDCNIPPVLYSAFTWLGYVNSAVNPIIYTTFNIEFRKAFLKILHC
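PathHunter D2 cells, attached overnight at 37 deg C, received compound in DMSO plus dopamine at EC20 (50 nM final) for 90 min at 37 deg C. Beta-arrestin recruitment was read as luminescence after 1 h with detection reagent at ambient temperature.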
D2 ag-1: activates the human D2 dopamine receptor | P14416 | HEK293 T-REx D2 cells, calcium flux agonist mode | activation, % at 2 µM | 0.53% of 340,000 active;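 active = activation over 3 SD above normal in the single-dose calcium agonist read, cut at about 30% in these data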; note: 0% is about no effect
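Calcium-flux readout, 1 cycle/sec over 180 s following compound pin transfer, in inducible HEK293 Trex D2 cells (force-coupled); dopamine controls included. Positive calcium responses during this window marked compounds as potential agonists.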
D2 PAM-2: positively modulates the human D2 dopamine receptor allosterically. P14416. HEK293 T-REx D2, calcium flux, EC20 dopamine potentiation. potentiation, % at 10 µM. 0.34% of 340,000 active. AID 485347;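 active = potentiation over 3 SD above the plate norm, cut at about 30% in these data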; note: 0% is about no effect
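Potentiation of an EC20 dopamine calcium response is measured in a force-coupled, tetracycline-inducible Hek293 Trex D2 line. Compound-only kinetic reads over 180 s flag agonists before dopamine addition.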
LDHA block: blocks human lactate dehydrogenase A; purified LDHA, NADH/diaphorase-resazurin fluorescence; active compounds read low; activity change, % (values are at about 110 or 230 µM); 0.15% of 480,000 active; in the data active = activity change below about -30%;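 note: plate controls were DMSO wells for no effect and wells without enzyme for full effect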
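Human LDH5 at 2 nM final in Tris HCl pH 7.4 with 0.06 mM NADH and 0.2 mM pyruvate, reacted 5 minutes at room temperature. Remaining NADH coupled via diaphorase/resazurin; resorufin fluorescence read at 0 and 20 minutes, normalized to enzyme-free and DMSO wells.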
D2 antag: D2 dopamine receptor (human) antagonism; P14416; HEK293 TREx D2 cells, calcium flux, dopamine EC80; inhibition, % at 10 µM; 2% of 340,000 active; AID 485344; in the data active = inhibition above about 30%; inactive = below that, where a call was filed; note: 0% is about no effect
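Tetracycline-induced HEK293 TREx cells expressing D2 receptor forced-coupled to calcium signalling, loaded with no-wash calcium dye. Compounds added and calcium flux read 180 s, then dopamine added at EC80 and read a further 180 s.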
D2 ag-2: activates the human D2 dopamine receptor | P14416 | DiscoveRx PathHunter D2 beta-arrestin, luminescence, 90 min; 100% = 57 uM dopamine signal | activation, % (concentration not given with the values) | 0.084% of 360,000 active; in the data active = activation above about 40%
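Agonist mode: compounds alone added to overnight-plated D2 PathHunter cells for 90 min at 37 C, with 57 uM final dopamine (EC100) defining full response. Beta-arrestin recruitment detected by chemiluminescent reagent, read after 1 h at ambient temperature.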
An asterisk follows results filed as active.

O=C(O)CCC(NS(=O)(=O)c1ccc(Cl)cc1)C(=O)O (stereo not drawn) was read as LDHA block 3.7.
For C/C(=N/Nc1ccccc1C(F)(F)F)c1cc(Cl)ccc1Cl the results were LDHA block -1.6.
Screening CC1CCCCN1CCNC(=O)C1CCN(c2nc3cccnc3s2)CC1 (stereo not drawn) returned LDHA block -0.6.
COc1cccc(C(=O)NCCNC(=O)c2ccco2)c1 was read as D2 PAM-1 -0.5, D2 ag-1 -0.4, D2 PAM-2 3.9, LDHA block -4.3, D2 antag -0.6 and D2 ag-2 -3.3.
For CC(=O)N1CCN(Cc2nc3scc(-c4ccccc4)c3c(=O)[nH]2)CC1 the results were D2 PAM-1 -3.8, D2 PAM-2 -0.5, LDHA block -4.1 and D2 ag-2 -3.6.
Screening c1ccc(CN2CCC3(CCCc4ccccc43)CC2)cc1 returned D2 PAM-1 -25.5, D2 ag-1 -0.4, D2 PAM-2 -13.5, LDHA block -2.6, D2 antag 42.7* and D2 ag-2 -0.7.
Cc1cc(NC(=O)c2cc(-c3ccccc3Cl)nc3ccccc23)no1 was read as D2 PAM-1 -10.5, D2 ag-1 -0.8, D2 PAM-2 32.0*, LDHA block 1.4, D2 antag -10.7 and D2 ag-2 -3.1.
Screening O=C(C[n+]1ccccc1)N/N=C/c1cc(Br)cc(Br)c1O returned D2 PAM-1 -30.7, D2 ag-1 2.1, D2 PAM-2 -32.0, LDHA block 12.0, D2 antag 31.7* and D2 ag-2 -7.5.
Screening CC(C)n1nc(C(=O)NCc2cc3ccccc3[nH]2)c2ccccc2c1=O returned LDHA block 17.2.
Screening Cc1ccc(NC(=O)c2ccc(S(=O)(=O)N3CCCCC3)cc2)cc1 returned D2 PAM-1 -6.4, D2 ag-1 -0.3, D2 PAM-2 -6.4, LDHA block -14.5, D2 antag -15.7 and D2 ag-2 -0.3.
Screening COc1ccc(-n2nc([N+](=O)[O-])c(=NCc3cccnc3)n2O)cc1 returned D2 PAM-1 inconclusive, D2 ag-1 -0.8, D2 PAM-2 -3.4, LDHA block 9.4, D2 antag -10.6 and D2 ag-2 inconclusive.
Cc1nc([N+](=O)[O-])c(Br)n1CC(=O)c1ccc(F)cc1 was read as D2 PAM-1 4.2, D2 ag-1 0.5, D2 PAM-2 8.0, LDHA block -2.0, D2 antag 33.6* and D2 ag-2 -0.7.
CCN(CC)/C(C)=N/C(=S)Nc1ccccc1 was read as LDHA block 7.8.
`CCCCCC(=O)Nc1ccc(-c2nc3cc(OC)ccc3o2)cc1` gave LDHA block 2.6.
For CCOc1ccc(NC(=O)CN(C)c2nnnn2-c2ccccc2)cc1OCC the results were D2 PAM-1 -11.3, D2 ag-1 0.8, D2 PAM-2 2.1, LDHA block 2.3, D2 antag 35.1* and D2 ag-2 -1.9.
`O=C(NN1CCN(Cc2ccccc2)CC1)c1ccc(Cl)cc1` gave D2 PAM-1 -27.3, D2 ag-1 2.0, D2 PAM-2 -38.5, LDHA block -9.4, D2 antag 67.1* and D2 ag-2 -0.4.
`CC(=O)c1ccc(C(=O)N(Cc2cccs2)Cc2cccs2)s1` gave LDHA block -3.7.
`Cc1ccc(Cl)c(OCCN2CCCC(C)C2)c1` (stereo not drawn) gave D2 PAM-1 -26.6, D2 ag-1 2.6, D2 PAM-2 -19.2, LDHA block -17.4, D2 antag 53.1* and D2 ag-2 -1.5.
COc1ccc(Br)cc1/C=N/NC(=O)C[n+]1ccccc1 was read as D2 PAM-1 -7.8, D2 ag-1 0.8, D2 PAM-2 -19.9, LDHA block -3.1, D2 antag 40.0* and D2 ag-2 -5.8.
`O=C1Cc2ccccc2C(c2ccc(Cl)cc2)N1` (stereo not drawn) gave D2 PAM-1 -2.9, D2 ag-1 0.3, D2 PAM-2 3.8, LDHA block -4.8, D2 antag 0.2 and D2 ag-2 -2.1.
For COc1ccc(-c2cc3nc(C)cc(N4CC(C)CC(C)C4)n3n2)cc1 (stereo not drawn) the results were D2 PAM-1 -2.3, D2 ag-1 0.4, D2 PAM-2 40.3*, LDHA block 3.8, D2 antag -15.7 and D2 ag-2 -0.6.
Cc1nc2c(o1)C(=O)c1ccccc1C2=Nc1ccccc1 was read as D2 PAM-1 51.2*, LDHA block 27.3 and D2 ag-2 inconclusive.
Cc1ccc(C(=O)N/C(N)=N/c2nc3ccccc3o2)cc1 was read as D2 PAM-1 0.5, D2 ag-1 0.3, D2 PAM-2 8.3, LDHA block -12.6, D2 antag 53.0* and D2 ag-2 -1.8.
`COC(=O)c1c(C)[nH]c(C(=O)C(C)OC(=O)c2ccc(O)cc2)c1C` (stereo not drawn) gave LDHA block 11.2.
CCN(CC(=O)NCc1ccc(F)cc1)C(=O)/C=C/c1ccc(OC)c(S(=O)(=O)NC(C)C)c1 was read as D2 PAM-1 -6.6, D2 ag-1 -0.7, D2 PAM-2 -8.3, LDHA block -2.3, D2 antag 33.5* and D2 ag-2 -2.4.
Screening COCCN1C(=O)c2ccccc2N2C(=O)CCC12C(=O)OCc1cc(=O)oc2cc(C)ccc12 (stereo not drawn) returned LDHA block 8.7.
Screening CCC1(C)N=C(N)Nc2nc3cc(C)c(C)cc3n21 (stereo not drawn) returned D2 PAM-1 -26.2, D2 ag-1 -0.6, D2 PAM-2 -9.8, LDHA block 0.0, D2 antag 35.4* and D2 ag-2 0.2.
Screening Cc1cc(C)c2c(=O)[nH]c(SCC(=O)N(C)C)nc2n1 returned D2 PAM-1 -2.0, D2 ag-1 0.4, D2 PAM-2 36.7*, LDHA block -2.3, D2 antag -0.9 and D2 ag-2 -2.8.
`CC(C)(C)C(=O)COC(=O)c1c(Cl)cccc1Cl` gave LDHA block -12.7.
Screening Cc1ccccc1N1CCN(CCCCN2C(=O)C3CCCN3C2=O)CC1 (stereo not drawn) returned D2 PAM-1 -31.5, D2 ag-1 7.6, D2 PAM-2 -18.7, LDHA block -4.2, D2 antag 58.9* and D2 ag-2 -3.6.

Assay outcomes: PubChem BioAssay, National Center for Advancing Translational Sciences (NCATS)
